Measurements reported in PubChem BioAssay.
Measured potencies and affinities stand elsewhere. Unmarked numbers belong to inactive results.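 How the source made its calls: active means signal drop whose fitted half-maximal concentration is at most twice the top valid dose, in every test run; inconclusive means mixed calls across runs, poor fit, or flat 30 to 70% inhibition; inactive means wrong direction, flat within 30%, or potency beyond limit.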

assay: cytotoxicity in PAX8-dependent RMG-1 cells, dose response, cell-based, cherry-pick (AID 687029); conditions: RMG-1 viability, CellTiterGlo ATP luminescence, 96 h; series mostly up to 35 µM; activity change, negative = inhibition: at the top concentration;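 further: cells exposed to compound for 96 hours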

Structure (SMILES) | activity change, negative = inhibition
O=C(Nc1cccc(F)c1)N1C[C@@H]2N[C@H](C1)C2c1ccc(-c2ccc(F)cc2)cc1 (stereo not given in full) | 13.4%
CCOC(=O)c1cnn(CCOC(=O)c2cccc(F)c2)c1NC(=O)c1cccc(F)c1 | 29.5%
COc1cc(NC(=O)Cn2ncc(Cl)c(Cl)c2=O)c(C)cc1[N+](=O)[O-] | 28.9%
COc1cc(/C=N\NC(=O)c2ccc(-c3ccccc3)cc2)cc(OC)c1OC(C)=O | 17.9%
O=C(NCCN1C(=O)S/C(=C\c2ccc(OC(F)F)cc2)C1=O)c1cnccn1 | 15%
CCOc1ccc(CCN2C(=S)N([C@@H](Cc3ccc(O)cc3)CN3CCC[C@@H]3CN3C(=S)NC[C@@H]3CC(C)C)C[C@@H]2Cc2ccc(O)cc2)cc1 | -14.2%
N#C[C@H]1[C@@H](c2ccc(C#Cc3ccc(F)cc3)cc2)[C@H](CO)N1C(=O)Nc1ccc(F)cc1 | 26.1% [at 30 µM]
C[C@H]1CCCCO[C@H](CN(C)C(=O)Nc2ccc(C(F)(F)F)cc2)[C@@H](C)CN([C@@H](C)CO)C(=O)c2cc(NS(=O)(=O)c3ccc(Cl)cc3)ccc2O1 | 17.6%
Cc1ccc(S(=O)(=O)Nc2ccc3c(c2)C(=O)N([C@H](C)CO)C[C@H](C)[C@@H](CN(C)Cc2ccc(C(F)(F)F)cc2)OCCCC[C@H](C)O3)cc1 | 26.1%
N#Cc1cccc(-c2ccc(C3[C@@H]4CN(C(=O)C5CC5)C[C@H]3N4)cc2)c1 (stereo not given in full) | 14.3%
CN(C)CCNc1ccc(CO)c2sc3ccc(O)cc3c(=O)c12 | 18.7%
Cc1ccc(C(=O)c2cc([N+](=O)[O-])ccc2N2CCCCC2)cc1 | 18.2%
CC1CCN(CCc2nc3cc(NS(=O)(=O)c4ccccc4)ccc3n2C)CC1 | 26.5%
Cc1cc(-n2c(SCC(=O)NCCC3=CCCCC3)nc3n[nH]c(C)c3c2=N)ccc1Cl | 49%
COC(=O)c1ccccc1-c1c2ccc(=N)cc-2oc2cc(N)ccc12 | 24.3%
COc1cc(OC)c(NC2=CC(=O)C(=O)c3ccccc32)cc1Cl | 20.7%
CC[C@@]1(O)C(=O)OCc2c1cc1n(c2=O)Cc2cc3c(N)cccc3nc2-1 | 20%
CN[C@H]1CCc2cc(OC)c(OC)c(OC)c2-c2ccc(OC)c(=O)cc21 | 22.6%
COc1ccc(S(=O)(=O)Nc2ccc3c(c2)C(=O)N([C@@H](C)CO)C[C@H](C)[C@H](CN(C)Cc2ccc(C(F)(F)F)cc2)OCCCC[C@H](C)O3)cc1 | 15.5%
CCN1CCN(Cc2ccc(NC(=O)c3cc(NC(=O)C(=O)c4c[nH]c5ccccc45)cc(OC)c3)cc2C(F)(F)F)CC1 | 42.6%

Structure (SMILES) | activity change, negative = inhibition
C=CC(=O)N=c1sc2ccccc2n1-c1ccccc1 | 30.4%
CC(=O)OC1CCC2(C)C(CCC3C4CC=C(C(C)=O)C4(C)OC(=O)CC32)C1 (stereo not given) | 16.3%
Oc1ccc(N=Nc2ccccc2C(F)(F)F)c2cccnc12 | 39.8%
O=C(O)CCCN1C(=O)/C(=C\C(Cl)=C\c2ccccc2)SC1=S | 52%
Oc1ccc2ccccc2c1N=Nc1nccs1 | 26.9%
COc1cc(/C=N/NS(=O)(=O)c2ccc(C)cc2)ccc1OCc1cccc(C(=O)O)c1 | 28.1%
COc1cccc2c1C(=O)c1c(O)c3c(c(O)c1C2=O)CC(O)(C(C)=O)CC3OC1CC(N(C)C)C(O)C(C)O1 (stereo not given) | 10.9%
Cc1ccc(C)c(CSC2=NCCN2C(=O)Cc2ccc([N+](=O)[O-])cc2)c1 | 17.1%
Cc1cccc(C)c1NS(=O)(=O)c1ccc(-c2cnc(C3CC3)o2)cc1 | 32.8%
C=C1C(=O)O[C@@H]2C[C@@H](C)[C@@H]3C=CC(=O)[C@@]3(C)[C@@H](OC(C)=O)[C@H]12 | 46.3%
Cc1ccc(S(=O)(=O)CCC(=O)c2ccc(F)cc2)cc1 | 49.8%
Cc1cc(NC(=O)c2ccc([N+](=O)[O-])o2)ccc1NC(=O)c1ccco1 | -50.7%
COc1ccc(C(=O)NN(C)c2nc(C(F)(F)F)nc3ccccc23)cc1 | 8.29%
Cc1[nH]c2ccccc2c(=O)c1C(=O)/C=C/c1ccccc1 | 56.7%
CCOc1ccccc1C1C2=C(COC2=O)Nc2cc3c(cc21)OCO3 (stereo not given) | 40.5%
CS(=O)(=O)c1ncc(Cl)c(C(=O)Nc2ccc3ccccc3c2)n1 | 15.4%
C=C1C(=O)[C@]23C[C@H]1CCC2[C@]1(C)CCC[C@@](C)(C(=O)O)C1C[C@@H]3O (stereo not given in full) | 1.96%
O=C(Nc1ccc([N+](=O)[O-])cc1)Nc1nc(-c2ccc(Cl)s2)cs1 | 19.9%
O=c1c(Cl)c(Cl)cnn1Cc1nnc(-c2ccccc2Br)o1 | 35.9%
C#CCN(C[C@@H]1[C@@H](OC(=O)Nc2cccs2)[C@@H](OC(=O)Nc2cccs2)Cn2c(=O)ccc(=O)n21)S(=O)(=O)c1ccc(C)cc1 | 15.4%
